Bioassay records: PubChem BioAssay, several laboratories
RTF Ca sens act: cardiac RTF calcium sensitization. P19429+P45379. IANBD-labeled TnC RTF fluorescence at EC20 calcium; 0% EC20 calcium, 100% full calcium. activation, % at 7.2 µM. 340,000 compounds, 0.24% hits;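 active = activation above the mean over all tested compounds plus 3 SD, cut at about 30% in these data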;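 note: rise in fluorescence read as greater calcium sensitivity of cardiac thin filaments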
CRFBP-R2 block: CRF-BP/CRF-R2 complex antagonism; AID 588475; 350,000 compounds, 0.59% hits; inhibition, % at 11.8 µM; HEK293 CRF-R2/CRF-BP, CRF-induced calcium fluorescence;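 active = inhibition of the ligand-induced calcium signal above about 50% at the single tested concentration, limit read from the data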
LANA DNA inh: blocks KSHV LANA C-terminal domain binding to DNA; MBP-C-LANA/FAM-LBS DNA binding, fluorescence polarization; 340,000 compounds, 0.078% hits; inhibition, % at 9 µM; AID 504423;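 active = highest replicate inhibition at or above 60% at 9 µM, even if other replicates fall short; inactive = all replicates below 60% inhibition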
Keap1 Nrf2 FP: Keap1-Nrf2 (human) interaction inhibition; Keap1 Kelch-Nrf2 peptide fluorescence polarization, 1536-well; AID 504523; Q14145; inhibition, % at 9.4 µM; 340,000 compounds, 0.15% hits; in the data active = inhibition above about 12%; inconclusive = no clear call, values can overlap the other calls; inactive = below about 7.3%;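 note: human Keap1 Kelch domain with fluorescein labeled Nrf2 9mer peptide probe; higher means more block of Keap1 binding to Nrf2 peptide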
Target sequence (Q14145 whole entry, looked up, the tested form may be a part): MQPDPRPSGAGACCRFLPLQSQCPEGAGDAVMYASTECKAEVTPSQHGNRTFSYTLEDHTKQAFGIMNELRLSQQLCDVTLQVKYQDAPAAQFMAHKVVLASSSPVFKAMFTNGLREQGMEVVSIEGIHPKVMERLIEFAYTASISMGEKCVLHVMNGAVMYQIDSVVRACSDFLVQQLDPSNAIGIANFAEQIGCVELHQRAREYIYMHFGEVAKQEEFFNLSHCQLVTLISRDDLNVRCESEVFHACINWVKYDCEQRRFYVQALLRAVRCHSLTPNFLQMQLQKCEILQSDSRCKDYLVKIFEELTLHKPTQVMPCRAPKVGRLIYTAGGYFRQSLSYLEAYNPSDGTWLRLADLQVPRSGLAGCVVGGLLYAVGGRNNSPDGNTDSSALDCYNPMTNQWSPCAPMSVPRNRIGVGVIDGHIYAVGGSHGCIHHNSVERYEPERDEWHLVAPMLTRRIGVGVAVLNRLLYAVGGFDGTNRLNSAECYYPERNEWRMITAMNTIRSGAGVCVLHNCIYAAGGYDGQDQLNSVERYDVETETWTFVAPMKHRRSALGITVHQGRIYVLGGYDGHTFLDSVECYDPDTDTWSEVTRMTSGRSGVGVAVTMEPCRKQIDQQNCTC
CRFR2-BP ag: agonists of human CRF-binding protein/CRF-R2 receptor complex; HEK293 CRF-R2/CRF-BP, calcium dye fluorescence (FLIPR); percent of saturating CRF peptide response; activation, % at 13.2 µM; 350,000 compounds, 0.46% hits;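 active = activation of at least 50%, plus an integration ratio under a set limit after plate pattern correction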
Cardiac RTF inh: cardiac RTF calcium desensitization | P19429+P45379 | IANBD-labeled cardiac RTF, Ca2+ fluorescence | inhibition, % at 7.15 µM | 340,000 compounds, 0.12% hits | AID 493244;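 active = inhibition above the mean inhibition of all tested compounds plus 3 SD, cut at about 17% in these data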;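 note: assay run at fixed EC70 calcium of 1.6 mM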
Hits are given with their value; i = inactive; ? = inconclusive; nt = no result shown. In the library only some 1.3% were active in any assay of this set; here they are far more common.

SMILES | RTF Ca sens act | CRFBP-R2 block | LANA DNA inh | Keap1 Nrf2 FP | CRFR2-BP ag | Cardiac RTF inh
CCNC(=S)/N=C(\N)Nc1nc(C)c2cc(C)ccc2n1 | i | i | i | i | i | i
O=C(c1cccnc1)N1CCN(C(=O)c2ccccc2F)CC1 | i | i | i | i | i | i
CC(c1ccccc1)N1C(=O)c2ccc(C(=O)Nc3ccc(Br)cc3C(=O)O)cc2C1=O (centres undefined) | i | 59.4 | i | i | i | i
COc1ccc(/C(O)=C/c2nc3ccccc3n(-c3ccccc3)c2=O)cc1 | i | i | i | i | 132 | i
COc1ccc(/C=N/N(C)C2=NS(=O)(=O)c3ccccc32)cc1 | i | i | i | i | i | i
O=C(CSc1nnnn1-c1ccc2c(c1)OCO2)NCc1ccccc1 | i | i | i | i | i | i
CC(=O)NN1C(=O)c2ccccc2NC1c1ccccc1F (centres undefined) | i | i | i | i | i | i
COc1cc(Cl)c(C)cc1NC(=O)CSc1ccccc1 | i | i | i | i | i | i
COc1ccc(Nc2nc(-c3c[nH]c4ccccc34)cs2)cc1 | i | i | i | i | i | i
COC(=O)C(C)Sc1nnc(-c2ccncc2)o1 (centres undefined) | i | i | i | i | i | i
COc1ccc(NC(=O)C(Cl)=C(Cl)Cl)cn1 | i | i | i | i | i | i
CC(=O)C(C(C)=O)c1cc(NS(=O)(=O)c2ccccc2)ccc1NS(=O)(=O)c1ccccc1 | i | i | i | i | 160 | i
COc1ccc2nc(N3CCC(O)CC3)c(C#N)cc2c1 | i | i | i | i | 52 | i
CC(=O)Nc1ccc(NC(=O)CSc2ccc(-c3ccc4c(c3)OCO4)nn2)cc1 | i | i | i | i | i | i
c1ccc(Nc2cccc3c(Nc4ccccc4)cccc23)cc1 | i | i | i | i | i | i
O=C(CC1SC(=O)N(Cc2cccc3ccccc23)C1=O)Nc1nccs1 (centres undefined) | i | i | i | i | i | i
O=C/C(=C\Nc1ccccn1)c1nc2cc(Cl)ccc2o1 | i | 80 | i | i | i | i
O=C(Nc1cc(S(=O)(=O)N2CCCCC2)ccc1Cl)c1ccccc1NS(=O)(=O)c1ccc(F)cc1 | i | 107.7 | i | i | i | i
NC(=O)c1sc2nc3c(c(-c4ccco4)c2c1N)CCC3 | i | i | i | i | i | i
O=C1CCN2C=Nc3cccc4ccc1c2c34 | 703.0 | i | 151.9 | 140.4 | i | i
Cc1cccc(C)c1NC(=O)C1C2C=CC(C2)C1C(=O)NCc1ccccn1 (centres undefined) | i | i | i | i | i | i
COc1ccc2c(c1)c(/C=C/c1cc[n+](C)cc1)cn2C | 75 | i | i | i | i | i
Cc1ccc(S(=O)(=O)/N=C2/NC(=O)/C(=C\c3ccccc3)S2)cc1 | i | i | i | i | i | i
Oc1c(N=Nc2ccccn2)ccc2ccccc12 | i | i | i | i | 99.0 | i
CCC(CO)[n+]1c(C)cc(/C=C2\Sc3ccccc3N2Cc2ccccc2)cc1C (centres undefined) | 40 | i | i | i | 77 | i
SMILES | RTF Ca sens act | CRFBP-R2 block | LANA DNA inh | Keap1 Nrf2 FP | CRFR2-BP ag | Cardiac RTF inh
N#Cc1c(-c2ccc(Cl)cc2)n(O)c2ccccc12 | i | 63 | i | i | 57 | i
Nc1nc2n(n1)C(c1cccc(Br)c1)CC(c1ccc(F)cc1)N2 (centres undefined) | i | i | i | i | 54 | i
COc1ccc(OC)c(NC(=O)c2ccccc2NS(=O)(=O)c2cccc3cccnc23)c1 | i | 74 | i | i | i | i
COc1ccc(NC(=O)Cc2c(SC)c3ccccc3n2Cc2ccccc2)cc1 | i | 60 | i | i | i | i
O=C(CCN1CCCCC1=O)NC1CCCN(Cc2ccc(Cl)cc2)C1 (centres undefined) | i | 89 | i | i | i | i
CC(=O)Nc1cccc(OCC(=O)Nc2cccc(S(=O)(=O)N3CCCC3)c2)c1 | i | i | i | i | i | i
CCOc1ccc(C(=O)NC(=S)N2CCN(c3ccc(C(F)(F)F)cc3[N+](=O)[O-])CC2)cc1 | i | i | i | i | i | i
O=C(Nc1cc(C(F)(F)F)ccc1Cl)C(Sc1n[nH]c(=O)[nH]c1=O)c1ccccc1 (centres undefined) | i | i | i | i | i | i
CSCCC(NC(=O)c1ccco1)C(=O)OCc1cc([N+](=O)[O-])cc2c1OCOC2 (centres undefined) | i | i | i | i | 56.3 | i
COc1ccc(COc2cc(-c3cccc(OC)c3)nc3ccc(NC(=O)c4ccc(C)cc4)cc23)cc1 | 32.5 | i | i | i | i | i
CCOC(=O)c1cccc(S(=O)(=O)N2CCCC2)c1 | i | i | i | i | i | i
NC(=O)NC(=O)COC(=O)c1cccc(NS(=O)(=O)/C=C/c2ccccc2)c1 | 38 | i | i | i | i | i
COc1cc(CNc2ccc(N3CCN(C(C)=O)CC3)cc2)ccc1OCc1ccccc1 | i | i | i | i | i | i
COc1cc(OC)cc(C(=O)OCC(=O)Nc2ccc3[nH]c(=O)[nH]c3c2)c1 | i | i | i | i | i | i
COc1ccc(CNc2ccc3c(c2)ncn3-c2ccccc2OC)cc1 | i | i | i | i | i | i
O=C(COc1ccccc1Br)N1CCN(C(=O)c2ccco2)CC1 | i | i | i | i | i | i
O=C(NC(=S)Nc1ccc(F)cc1)c1ccc2c(c1)OCCO2 | i | i | i | i | 93 | i
COc1ccc(N2CCN(C3CCCCC3NS(=O)(=O)c3ccc(Cl)cc3)CC2)cc1 (centres undefined) | i | i | i | i | 70 | i
Cc1ccc(N(C(=O)Cn2nnc3ccccc32)C(C(=O)NC2CCCCC2)c2cn(C)nc2C)cc1 (centres undefined) | i | i | i | i | i | i
Cc1ccc(C(=O)NC(=S)NNC(=O)c2ccc([N+](=O)[O-])cc2)cc1 | i | i | i | i | 94 | i
CS(=O)(=O)Nc1nc2n(n1)C(c1ccccc1)CC(c1ccccc1)N2 (centres undefined) | i | 105.5 | i | i | i | i
Nc1ncnc2c1nc(N1CCCCC1)n2[C@@H]1O[C@H](CO)[C@@H](O)[C@H]1O | i | i | i | i | i | i
Cc1ccc(CS(=O)(=O)c2ncc(Cl)c(C(=O)Nc3ccc(OC(F)F)cc3)n2)cc1 | i | 54 | i | i | i | i
Cc1csc(NC(=O)Cc2ccc(Br)cc2)n1 | i | 63 | i | i | i | i
CN1CCC2(CC1)Nc1nc(SCc3ccc(Cl)cc3)nn1C1=C2CN(C)CC1 | i | 86.0 | i | i | i | i
SMILES | RTF Ca sens act | CRFBP-R2 block | LANA DNA inh | Keap1 Nrf2 FP | CRFR2-BP ag | Cardiac RTF inh
CCN(CC)C(=O)C1=C(C)N(Cc2ccc(OC)cc2)C(=O)C(CC(=O)NC2CC2)C1 (centres undefined) | nt | i | nt | nt | i | nt
COc1ccc(Nc2cc(C(=O)NCc3ccco3)c3ccccc3n2)c(OC)c1 | i | i | i | i | i | i
CN1CCN(C2CCCCC2NS(=O)(=O)c2ccc(Cl)cc2)CC1 (centres undefined) | i | i | i | i | i | i
CCCCN1Cc2c(nc3cc(-c4ccco4)[nH]n3c2=O)C1=O | i | i | i | i | i | i
N#CC(c1ccc(Cl)cc1)c1ccc2c(C(F)(F)F)cc(C(F)(F)F)nc2n1 (centres undefined) | i | 69.4 | i | i | i | i
CCCC1(CCC)NC(=O)N(CC(=O)Nc2ccc(Cl)c(S(=O)(=O)N3CCOCC3)c2)C1=O | i | 69.1 | i | i | i | i
